Data published in PubChem BioAssay.
The source made the active and inactive calls.

Assays:
[1] = small molecules captured by biotinylated probe aFSTL3 – biochemical, small-molecule microarray, fluorescence 635/667, stem cell growth factor project, primary screen (AID 1064); conditions: higher = more signal;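 further: measures binding of the biotinylated anti-FSTL3 antibody to printed compounds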
[2] = binders from COS7 lysate, DM2A8 probe, primary screen, torsin A project, cell lysate, small-molecule microarray, fluorescence 635/667 (AID 1065); conditions: higher = more signal, COS7 lysate expressing mutant human TOR1A
[3] = small molecules captured by biotinylated probe aFGF2 – biochemical, small-molecule microarray, fluorescence 635/667, stem cell growth factor project, primary screen (AID 1067); conditions: higher = more signal;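 further: measures binding of biotinylated aFGF2 protein to printed compounds on slides; z-score merges feature fluorescence and signal-to-noise across triplicate slides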
[4] = small molecules captured by biotinylated probe aFGF10 – biochemical, small-molecule microarray, fluorescence 635/667, stem cell growth factor project, primary screen (AID 1071); conditions: higher = more signal;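 further: score merges 667 nm spot intensity and signal to noise from triplicate slides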
[5] = target: Neurogenic locus notch homolog protein 2 (Homo sapiens) (UniProt Q04721); experiment: small molecules binding Notch2 protein – biochemical, small-molecule microarray, 635 nm fluorescence, stem cell growth factors, primary screen (AID 1073); conditions: higher = more signal
[6] = target: Pro-neuregulin-1, membrane-bound isoform (Homo sapiens) (UniProt Q02297); experiment: small molecules binding neuregulin-1 protein – biochemical, small-molecule microarray, fluorescence 635/667, psychiatric disease protein project, primary screen (AID 1075); conditions: NRG1 binding, 635 nm fluorescence, higher = more signal;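 further: score combines 667 nm spot fluorescence with signal to noise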
[7] = tested on: Neuregulin-1 EGF-like domain; experiment: small molecules binding NRG1 EGF domain – biochemical, small-molecule microarray, 635 nm fluorescence, primary screen (AID 1081); conditions: higher = more signal;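 further: binding of the protein to compounds printed on small-molecule microarray slides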
[8] = FRG1 expression reporter modulators in myotubes – cell-based, C2C12 myotubes, firefly/Renilla luciferase, luminescence, FRG1 inhibition for FSHD, primary screen (AID 1084); conditions: FRG1 promoter luciferase, higher = more signal, called active from +8 up or from −8 down
[9] = small molecules captured by biotinylated probe aFST – biochemical, small-molecule microarray, fluorescence 635/667, stem cell growth factor project, primary screen (AID 1086); conditions: higher = more signal;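 further: score merges 667 nm fluorescence with signal-to-noise of each printed compound spot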
[10] = binders of probe aHhip on microarray, primary screen, stem cell growth factor project, biochemical, small-molecule microarray, fluorescence 635/667 (AID 1087); conditions: higher = more signal;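 further: score merges spot fluorescence at 667nm with spot signal to noise ratio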

Neurogenic locus notch homolog protein 2 (Homo sapiens), sequence (Q04721 whole entry, looked up, canonical isoform): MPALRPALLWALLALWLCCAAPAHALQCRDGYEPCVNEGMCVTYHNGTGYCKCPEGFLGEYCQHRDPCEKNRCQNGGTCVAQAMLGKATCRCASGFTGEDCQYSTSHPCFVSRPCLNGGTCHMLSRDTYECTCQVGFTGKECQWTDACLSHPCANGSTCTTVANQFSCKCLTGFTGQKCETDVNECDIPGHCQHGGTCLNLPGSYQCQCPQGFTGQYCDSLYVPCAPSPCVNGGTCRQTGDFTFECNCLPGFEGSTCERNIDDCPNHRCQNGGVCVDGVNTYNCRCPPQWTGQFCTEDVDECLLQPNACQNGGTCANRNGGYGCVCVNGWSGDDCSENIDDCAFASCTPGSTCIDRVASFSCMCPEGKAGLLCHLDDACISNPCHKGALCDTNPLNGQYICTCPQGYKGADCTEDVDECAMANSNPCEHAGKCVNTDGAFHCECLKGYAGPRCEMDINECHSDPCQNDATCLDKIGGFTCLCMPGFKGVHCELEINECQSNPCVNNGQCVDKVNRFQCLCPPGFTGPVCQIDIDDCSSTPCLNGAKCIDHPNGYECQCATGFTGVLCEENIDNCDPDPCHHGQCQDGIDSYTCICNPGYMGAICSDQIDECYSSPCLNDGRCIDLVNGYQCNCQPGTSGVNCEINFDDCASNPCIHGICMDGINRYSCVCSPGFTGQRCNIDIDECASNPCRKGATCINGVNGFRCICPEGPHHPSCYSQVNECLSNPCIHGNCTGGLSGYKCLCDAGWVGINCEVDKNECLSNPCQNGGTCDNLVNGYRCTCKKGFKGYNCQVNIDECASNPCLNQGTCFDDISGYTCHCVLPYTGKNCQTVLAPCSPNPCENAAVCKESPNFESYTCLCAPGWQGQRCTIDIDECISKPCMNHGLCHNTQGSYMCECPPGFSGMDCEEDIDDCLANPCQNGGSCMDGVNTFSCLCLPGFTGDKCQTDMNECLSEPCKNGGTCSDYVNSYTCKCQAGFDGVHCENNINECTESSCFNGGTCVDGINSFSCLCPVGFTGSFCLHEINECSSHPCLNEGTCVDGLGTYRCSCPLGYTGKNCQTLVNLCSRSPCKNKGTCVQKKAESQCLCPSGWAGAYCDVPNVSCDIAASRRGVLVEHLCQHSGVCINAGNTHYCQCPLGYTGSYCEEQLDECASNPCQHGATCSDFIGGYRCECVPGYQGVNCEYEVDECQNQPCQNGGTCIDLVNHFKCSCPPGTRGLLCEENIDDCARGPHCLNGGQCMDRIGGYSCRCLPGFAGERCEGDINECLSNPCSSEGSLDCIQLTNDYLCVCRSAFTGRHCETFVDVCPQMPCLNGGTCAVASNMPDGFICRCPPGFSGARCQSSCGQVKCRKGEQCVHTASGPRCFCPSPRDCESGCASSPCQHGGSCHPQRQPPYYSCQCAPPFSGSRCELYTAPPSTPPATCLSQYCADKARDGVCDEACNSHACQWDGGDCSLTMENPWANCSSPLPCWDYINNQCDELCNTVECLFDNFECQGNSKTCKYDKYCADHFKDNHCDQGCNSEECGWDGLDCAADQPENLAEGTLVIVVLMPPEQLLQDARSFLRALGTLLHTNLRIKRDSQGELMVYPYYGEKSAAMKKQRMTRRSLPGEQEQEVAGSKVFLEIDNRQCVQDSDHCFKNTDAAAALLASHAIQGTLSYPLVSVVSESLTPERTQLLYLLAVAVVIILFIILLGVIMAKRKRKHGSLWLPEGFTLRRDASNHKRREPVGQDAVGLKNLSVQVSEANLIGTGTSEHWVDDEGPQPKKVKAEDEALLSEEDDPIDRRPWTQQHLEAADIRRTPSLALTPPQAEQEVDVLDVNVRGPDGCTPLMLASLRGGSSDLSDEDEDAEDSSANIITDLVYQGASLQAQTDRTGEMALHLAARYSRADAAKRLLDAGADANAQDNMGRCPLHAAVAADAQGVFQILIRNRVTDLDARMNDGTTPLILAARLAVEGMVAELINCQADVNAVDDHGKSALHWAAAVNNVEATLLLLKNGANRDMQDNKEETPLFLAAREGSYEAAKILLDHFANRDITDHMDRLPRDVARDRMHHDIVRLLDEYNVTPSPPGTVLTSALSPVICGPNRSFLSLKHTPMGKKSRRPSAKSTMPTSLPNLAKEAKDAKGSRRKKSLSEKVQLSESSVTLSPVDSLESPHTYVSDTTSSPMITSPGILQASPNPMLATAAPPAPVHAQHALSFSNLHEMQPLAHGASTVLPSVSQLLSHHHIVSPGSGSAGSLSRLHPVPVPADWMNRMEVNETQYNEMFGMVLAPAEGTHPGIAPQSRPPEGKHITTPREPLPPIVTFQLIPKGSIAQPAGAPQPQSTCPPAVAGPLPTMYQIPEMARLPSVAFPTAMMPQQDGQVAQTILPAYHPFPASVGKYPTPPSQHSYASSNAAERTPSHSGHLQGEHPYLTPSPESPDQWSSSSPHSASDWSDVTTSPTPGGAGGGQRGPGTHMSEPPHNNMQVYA
Pro-neuregulin-1, membrane-bound isoform (Homo sapiens), sequence (Q02297 whole entry, looked up, the tested form may be a part, canonical isoform): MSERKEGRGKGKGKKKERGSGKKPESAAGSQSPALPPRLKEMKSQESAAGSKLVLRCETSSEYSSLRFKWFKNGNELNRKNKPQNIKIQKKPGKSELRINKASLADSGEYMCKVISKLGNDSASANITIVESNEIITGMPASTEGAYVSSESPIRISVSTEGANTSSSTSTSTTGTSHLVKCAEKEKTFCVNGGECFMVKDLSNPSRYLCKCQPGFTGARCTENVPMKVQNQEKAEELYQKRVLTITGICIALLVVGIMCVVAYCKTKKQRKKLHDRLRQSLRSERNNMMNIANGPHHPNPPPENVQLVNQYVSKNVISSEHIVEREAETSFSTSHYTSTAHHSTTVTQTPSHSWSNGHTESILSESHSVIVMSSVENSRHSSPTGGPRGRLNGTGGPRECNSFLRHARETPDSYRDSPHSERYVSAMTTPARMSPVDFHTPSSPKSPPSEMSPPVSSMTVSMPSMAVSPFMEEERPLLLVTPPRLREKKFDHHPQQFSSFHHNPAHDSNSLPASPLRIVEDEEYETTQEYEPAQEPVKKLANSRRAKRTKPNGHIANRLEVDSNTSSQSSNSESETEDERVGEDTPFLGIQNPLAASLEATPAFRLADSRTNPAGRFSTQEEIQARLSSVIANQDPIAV

| SMILES | composite z-score [1] | composite z-score [2] | composite z-score [3] | composite z-score [4] | composite z-score [5] | composite z-score [6] | composite z-score [7] | z-score [8] | composite z-score [9] | composite z-score [10] |
| --- | --- | --- | --- | --- | --- | --- | --- | --- | --- | --- |
| C=CCC(OC(C)=O)[C@@H]1[C@@H](N(Cc2ccc(-c3ccccc3)cc2)C(=O)Cc2ccc(F)cc2)c2cc(OCCCO)ccc2N1C(=O)c1ccc2ccccc2c1 (stereo not given in full) | -0.313 | 0.273 | -0.0222 | -0.0326 | 0.166 | -0.158 | -0.31 | 0.375 (inactive) | 0.0263 | -0.226 |
| CC(C)NC(=O)[C@@H]1c2ccccc2C(=O)N(C(C)C)[C@H]1c1ccc(CO)cc1 | 0.473 | 0.0121 | -0.0064 | -0.057 | -0.78 | 0.853 | 1.47 | 0.229 (inactive) | -0.868 | -0.236 |
| O=C(O)[C@@]1(CCS(=O)(=O)c2ccccc2)N=C(c2ccc(OCCCO)cc2)O[C@H]1c1ccccc1 | 0.132 | -0.0272 | 0.0654 | -0.029 | 0.604 | 1.62 | 1.06 | 2.18 (inactive) | 0.38 | -0.0994 |
| O=C1OCC=C[C@H]2OC34C=CCN(CCN5CCOCC5)C(=O)[C@H]3N(CCO)C(=O)[C@@H]4[C@@H]12 (stereo not given in full) | -0.341 | -0.483 | -0.0985 | -0.659 | -0.273 | 0.605 | 0.242 | 1.02 (inactive) | -0.218 | -0.412 |
| CCOC(=O)C[C@H]1[C@H](OC(=O)c2ccc(C(=O)c3ccccc3)cc2)[C@@H](NC(=O)c2ccccc2)c2cc(OCCCO)ccc2N1C(=O)c1ccccc1 | -0.481 | 0.0554 | -0.0376 | 0.683 | 0.783 | 0.636 | 0.935 | -1.48 (inactive) | 0.204 | 0.0053 |
| COCCOC(=O)N1C(=O)[C@@]2(c3cc(C#CC4(O)CCCCCC4)ccc31)[C@H](c1ccccc1OCCO)N1[C@H](c3ccccc3)[C@H](c3ccccc3)OC(=O)[C@H]1[C@@H]2C(=O)N1CCc2cc(OC)c(OC)cc2C1 | -0.207 | 0.788 | -0.0685 | 0.542 | 1.03 | 1.6 | 1.19 | -0.658 (inactive) | 0.223 | 0.177 |
| C=C(CCCC)/C(=C/C[C@@H](OC(C)=O)c1ccccc1OCCO)c1cc(C(=O)OC)ccc1OC | 0.0248 | -0.0044 | -0.0996 | 0.187 | -0.659 | -0.0693 | -0.0487 | 0.549 (inactive) | -0.38 | -0.271 |
| COCCOC(=O)N1C(=O)[C@@]2(c3ccccc31)[C@H](C(=O)N1CCCCCCC1)[C@H]1C(=O)O[C@H](c3ccccc3)[C@H](c3ccccc3)N1[C@@H]2c1ccc(OCCO)cc1 | 4.16 | 2.62 | 1.09 | 1.49 | 1.75 | 2.93 | 1.5 | -1.64 (inactive) | 3.82 | 3.98 |
| Cc1ccc([C@H]2C(C(=O)O)=CCN2S(=O)(=O)c2ccc(C)cc2)cc1 | -0.0451 | 0.0722 | -0.0271 | 0.231 | 0.539 | 1.24 | 1.1 | -0.186 (inactive) | 0.224 | -0.0305 |
| O=C1[C@H]2C=C(I)[C@H](C[C@@H]2OCCCCO)[C@@]12CO2 | -0.0695 | 2.01 | 0.209 | -0.484 | -0.542 | -0.456 | 0.576 | 0.988 (inactive) | -0.174 | 0.162 |
| CO[C@H]1O[C@H](CO)[C@@H](OC(=O)Nc2ccc(Oc3ccccc3)cc2)[C@H](OC(=O)Nc2ccc3c(c2)OCO3)[C@@H]1OC(=O)Nc1ccc2c(c1)OCO2 | 0.154 | 0.333 | -0.0493 | 1.22 | 1.55 | 0.516 | 1.09 | -0.0746 (inactive) | 0.8 | 0.28 |
| [N-]=[N+]=NCc1ccccc1[C@H]1OC(c2ccc(OCCCO)cc2)=N[C@@]1(Cc1ccccc1)C(=O)N1CCCCC1 | -0.222 | 0.368 | 0.022 | 0.78 | 1.46 | 0.947 | 1.18 | -2.51 (inactive) | 0.573 | -0.201 |
| O=C1O[C@@H](c2ccccc2)[C@@H](c2ccccc2)N2[C@@H](c3ccc(OCCO)cc3)[C@]3(C(=O)Nc4ccc(C#CC5=CCCCC5)cc43)[C@@H](C(=O)N3CCCCCCC3)[C@H]12 | 3.69 | 1.51 | 0.753 | 0.867 | 1.49 | 1.38 | 1.26 | 1.75 (inactive) | 3.12 | 0.354 |
| COC(=O)[C@@]1(CCC(=O)OC(C)(C)C)N=C(c2ccc(OCCCO)cc2)O[C@H]1c1ccccc1 | 0.579 | -0.168 | -0.024 | -0.0016 | 0.124 | 0.916 | 0.774 | 0.174 (inactive) | -0.164 | 0.0505 |
| O[C@@H](Cc1ccccc1)[C@@H](/C=C/C1CC1)NCc1cccc(Cl)c1 | 1.53 | 0.0563 | -0.224 | -0.813 | -1.43 | -0.146 | -0.344 | -0.715 (inactive) | -0.699 | -0.0994 |
| O=c1cccc(-c2ccccc2Cl)o1 | -0.152 | -0.201 | -0.0621 | 0.366 | 0.772 | -0.234 | 0.311 | 1.17 (inactive) | 0.241 | -0.0047 |
| COc1cc(CO)cc(I)c1O[C@H]1C=C(C(=O)NCCO)C[C@@H](N(C(=O)c2cc3ccccc3oc2=O)C2CCCCCC2)[C@@H]1O | -0.386 | 0.419 | -0.0935 | 0.661 | 0.511 | -0.19 | -0.52 | -0.738 (inactive) | -0.0938 | 0.0646 |
